Measured values from PubChem BioAssay AID1159580 (chemical genetic matrix, 2015).
Several values for one entry are separate records, joined by “and”; a condition that tells them apart may be missing. Equal values may be shown once. About 2,000 (36%) of roughly 5,500 compounds were called active. Another 18% or so got no clear call; they are omitted. No stated cut-off is given here; in the data, active means normalized growth mostly below about 0.91 (no sharp cut-off); inconclusive means no clear call, values can overlap the other calls; inactive means mostly above about 0.92. Some of the results follow.

Test: chemical genetic growth profiling, strain panel (AID 1159580);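 further: tested at 20 µM; growth read once vehicle control cultures reached saturation at 30 °C; 1 = growth at the plate median or of vehicle wells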
Conditions: S. cerevisiae deletion strains, growth OD

Measured: normalized growth

COc1cc(C(=O)NCc2ccc(OCCN(C)C)cc2)cc(OC)c1OC
inactive: locus YAL013W, strain DEP1, stronger effect = lower value 1 | locus YAL021C, strain ccr4, stronger effect = lower value 0.993 | locus YAL026C, strain drs2, stronger effect = lower value 0.998 | locus YAL030W, strain snc1, stronger effect = lower value 1 | locus YBL061C, strain skt5, stronger effect = lower value 0.981 | locus YBR009C, strain hhf1, stronger effect = lower value 1 | locus YBR021W, strain FUR4, stronger effect = lower value 1.03 | locus YBR023C, strain chs3, stronger effect = lower value 0.985 | locus YBR171W, strain sec66, stronger effect = lower value 0.999 | locus YBR229C, strain ROT2, stronger effect = lower value 0.951 | locus YBR231C, strain swc5, stronger effect = lower value 0.99 | locus YBR279W, strain paf1, stronger effect = lower value 1 | locus YCL011C, strain gbp2, stronger effect = lower value 1.01 | locus YCL016C, strain dcc1, stronger effect = lower value 0.98 | locus YCL029C, strain bik1, stronger effect = lower value 0.977 | locus YCL061C, strain MRC1, stronger effect = lower value 1 | locus YCL069W, strain vba3, stronger effect = lower value 0.995 | locus YCR088W, strain abp1, stronger effect = lower value 0.99 | locus YDL005C, strain med2, stronger effect = lower value 1.01 | locus YDL035C, strain GPR1, stronger effect = lower value 1.01 | locus YDL040C, strain nat1, stronger effect = lower value 1.02 | locus YDL074C, strain BRE1, stronger effect = lower value 0.951 | locus YDL101C, strain DUN1, stronger effect = lower value 0.973 | locus YDL134C, strain PPH21, stronger effect = lower value 0.996 | locus YDL185W, strain tfp1, stronger effect = lower value 0.979 | locus YDL192W, strain arf1, stronger effect = lower value 0.982 | locus YDR001C, strain nth1, stronger effect = lower value 1 | locus YDR069C, strain doa4, stronger effect = lower value 1 | locus YDR101C, strain arx1, stronger effect = lower value 0.93 | locus YDR137W, strain rgp1, stronger effect = lower value 1.01 | locus YDR150W, strain NUM1, stronger effect = lower value 0.974 | locus YDR159W, strain sac3, stronger effect = lower value 0.953 | locus YDR162C, strain NBP2, stronger effect = lower value 1.01 | locus YDR195W, strain ref2 0.997 | locus YDR297W, strain sur2, stronger effect = lower value 0.981 | locus YDR318W, strain mcm21, stronger effect = lower value 0.992 | locus YDR334W, strain swr1, stronger effect = lower value 0.99 | locus YDR335W, strain msn5, stronger effect = lower value 0.982 | locus YDR388W, stronger effect = lower value 0.988 | locus YDR392W, strain spt3, stronger effect = lower value 0.833 | locus YDR502C, strain sam2, stronger effect = lower value 0.985 | locus YEL003W, strain gim4, stronger effect = lower value 1 | locus YEL037C, strain rad23, stronger effect = lower value 0.988 | locus YEL061C, strain CIN8 (second series), stronger effect = lower value 0.978 | locus YEL061C, strain CIN8, stronger effect = lower value 0.978 | locus YER015W, strain faa2, stronger effect = lower value 0.991 | locus YER016W, strain bim1, stronger effect = lower value 0.994 | locus YER110C, stronger effect = lower value 0.984 | locus YER111C, strain swi4, stronger effect = lower value 0.982 | locus YER155C, strain BEM2 (second series), stronger effect = lower value 0.988 | locus YER155C, strain BEM2, stronger effect = lower value 0.996 | locus YER167W, strain BCK2, stronger effect = lower value 0.997 | locus YFR010W, strain ubp6, stronger effect = lower value 1 | locus YGL078C, strain dbp3, stronger effect = lower value 0.981 | locus YGL086W, strain mad1, stronger effect = lower value 0.966 | locus YGL167C, strain pmr1, stronger effect = lower value 1 | locus YGL173C, strain kem1, stronger effect = lower value 1 | locus YGL227W, strain vid30, stronger effect = lower value 1.01 | locus YGL240W, strain doc1, stronger effect = lower value 0.984 | locus YGL248W, strain PDE1, stronger effect = lower value 0.975 | locus YGL253W, strain hxk2, stronger effect = lower value 0.993 | locus YGR078C, strain PAC10, stronger effect = lower value 0.963 | locus YGR135W, strain pre9, stronger effect = lower value 1.06 | locus YGR229C, strain SMI1, stronger effect = lower value 1.02 | locus YGR252W, strain gcn5, stronger effect = lower value 1.03 | locus YHR013C, strain ard1, stronger effect = lower value 0.949 | locus YHR027C, strain rpn1, stronger effect = lower value 0.979 | locus YHR030C, strain SLT2, stronger effect = lower value 0.985 and 0.966 | locus YHR079C, strain IRE1 (second series), stronger effect = lower value 0.976 | locus YHR079C, strain IRE1, stronger effect = lower value 0.976 | locus YHR094C, strain hxt1, stronger effect = lower value 0.979 | locus YHR129C, strain ARP1, stronger effect = lower value 0.995 | locus YHR142W, strain chs7, stronger effect = lower value 0.982 | locus YHR200W, strain rpn10, stronger effect = lower value 0.983 | locus YIL066C, strain RNR3, stronger effect = lower value 0.963 | locus YIL073C, strain SPO22, stronger effect = lower value 1.04 | locus YIL125W, strain kgd1, stronger effect = lower value 0.976 | locus YIR030C, strain dcg1, stronger effect = lower value 0.989 | locus YJL092W, strain hpr5, stronger effect = lower value 0.997 | locus YJL095W, strain BCK1 (second series), stronger effect = lower value 0.988 | locus YJL095W, strain BCK1, stronger effect = lower value 0.991 and 0.995 | locus YJL115W, strain asf1, stronger effect = lower value 0.993 | locus YJL129C, strain trk1, stronger effect = lower value 0.981 | locus YJL134W, strain LCB3, stronger effect = lower value 0.993 | locus YJL154C, strain vps35, stronger effect = lower value 1.02 | locus YJL164C, strain tpk1, stronger effect = lower value 1 | locus YJL166W, strain qcr8, stronger effect = lower value 0.988 | locus YJL168C, strain set2, stronger effect = lower value 0.979 | locus YJL187C, strain SWE1 (second series), stronger effect = lower value 0.953
